Test results: PubChem BioAssay
For part of these data: Potency and affinity values are given separately. Calls of active or inactive are those of the source.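 The calls were made as follows, unless noted: active = earlier screen potentiator hit that boosts the TRPC4 ion channel at some dose, with a dose response; inactive = no potentiation, no dose response, or not a prior hit.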

Assays:
[1] = test system: TRPC4 beta (transient receptor potential cation channel C4), mouse; experiment: TRPC4 cation channel opening, retest – cell-based, Fluo4 calcium, HEK293 TRPC4beta/mu-opioid, duplicates, 10 µM, confirmation (AID 2426;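 active = fluorescence ratio normalized to control raised more than 50% in primary screen plus both repeat runs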;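 as to activation: percent rise of integrated ratio over buffer wells lacking compound which define 0%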); conditions: Fluo4 calcium fluorescence, at 10 µM; active compounds read high
[2] = test system: transient receptor potential cation channel C4 beta (TRPC4), mouse; experiment: TRPC4 cation channel opening, second retest – cell-based, second round, Fluo4, HEK293 TRPC4beta/mu-opioid, 1 µM, confirmation (AID 2461;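 active = primary screen active and over 50% activation in each of two duplicate runs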;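 as to activation: 0% = wells without test compound as baseline of integrated fluorescence ratio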); conditions: Fluo4 calcium fluorescence, at 1 µM; active compounds read high
[3] = test system: TRPC4 (transient receptor potential cation channel C4 beta), mouse; experiment: potentiation of DAMGO EC20 TRPC4 response – cell-based, second round, Fluo-4, HEK293 TRPC4beta/mu-opioid, 1 µM, confirmation (AID 2554;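 active = primary screen hit whose fluorescence ratio, in both repeats, exceeds the weak agonist control mean by 3 SD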); conditions: DAMGO EC20, Fluo-4 calcium flux, at 1 µM; active compounds read high
[4] = test system: TRPC4 beta (transient receptor potential cation channel C4), mouse; experiment: potentiation of DAMGO EC20 TRPC4 response – cell-based, Fluo-4, HEK293 TRPC4beta/mu-opioid, confirmation (AID 2555;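 active = primary screen hit whose calcium fluorescence ratio, in both repeats, exceeds the weak agonist control mean by 3 SD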); conditions: DAMGO EC20, Fluo-4 calcium flux, at 10 µM; active compounds read high
[5] = target: Short transient receptor potential channel 4 (Mus musculus) (UniProt Q9QUQ5); experiment: blockers of DAMGO-evoked TRPC4 calcium flux – cell-based, Fluo4, HEK293 TRPC4beta/mu-opioid, confirmation (AID 2636;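 active = calcium signal cut by more than 3 SD below the full-agonist control yet still positive, in both repeats and the earlier primary screen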); conditions: at 10 µM; active compounds read high
[6] = target: Short transient receptor potential channel 4 (Mus musculus) (UniProt Q9QUQ5); experiment: blockers of DAMGO-evoked TRPC4 calcium flux – cell-based, second round, Fluo4, HEK293 TRPC4beta/mu-opioid, 1 µM, confirmation (AID 2637;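 active = calcium signal ratio cut to more than 3 SD under the fully stimulated control mean yet still positive, in both repeats and the primary screen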); conditions: at 1 µM; active compounds read high
[7] = target: Short transient receptor potential channel 4 (Mus musculus) (UniProt Q9QUQ5); experiment: potentiation of DAMGO-evoked TRPC4 calcium signal – cell-based, HEK293 TRPC4/mu-opioid, Fluo-4 calcium, EC20 DAMGO, dose response (AID 434941);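 also: calcium entry triggered by an EC20 dose of DAMGO at the co-expressed mu-opioid receptor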
[8] = target: Short transient receptor potential channel 4 (Mus musculus) (UniProt Q9QUQ5); experiment: block of DAMGO-driven TRPC4 calcium entry – cell-based, HEK293 TRPC4/mu-opioid, Fluo-4 calcium, dose response (AID 434942;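 active = primary screen inhibitor hit that blocks the TRPC4 channel at some tested dose, yielding a dose curve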)
[9] = target: Short transient receptor potential channel 6 (Mus musculus) (UniProt Q61143); experiment: TRPC6 blockade by TRPC4 inhibitor hits – cell-based, HEK293, membrane potential dye, duplicate, selectivity assay for TRPC4 inhibitor project, confirmation (AID 434948;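 active = active in primary screen and both duplicates, each dropping signal beyond three positive-control SD with fluorescence still positive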); conditions: HEK293 TRPC6, membrane potential dye fluorescence, at 10 µM, stimulated with maximal-effect acetylcholine; active compounds read high
[10] = target: Short transient receptor potential channel 6 (Mus musculus) (UniProt Q61143); experiment: TRPC6 opening by TRPC4 activator hits – cell-based, HEK293, membrane potential dye, duplicate, selectivity assay for TRPC4 activator project, confirmation (AID 434950;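 active = membrane potential signal rise above negative control mean plus 3 SD in both duplicates, also active in the earlier TRPC4 screen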;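 as to activation: 0% = buffer only wells and 100% = acetylcholine maximal-effect wells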); conditions: HEK293 TRPC6, membrane potential fluorescence, at 10 µM; activation: active compounds read high; outcome: activation
[11] = target: Short transient receptor potential channel 6 (Mus musculus) (UniProt Q61143); experiment: positive modulators of mouse TRPC6 channel – HEK293 cells, membrane potential dye, duplicate, selectivity assay for TRPC4 potentiator project, confirmation (AID 434952;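 active = compound raising the membrane signal above positive-control mean plus 3 SD in both repeats, and a primary screen hit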); conditions: HEK293 TRPC6, membrane potential dye fluorescence, at 10 µM, maximal acetylcholine added after compound; active compounds read high
[12] = target: Short transient receptor potential channel 4 (Mus musculus) (UniProt Q9QUQ5); experiment: calcium flux activators in TRPC4/5HT1a cells, counter-screen for TRPC4 activator project, cell-based, second counter screen, HEK293 TRPC4/5HT1a, Fluo-4 (AID 434977;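 active = calcium signal rise above buffer-control mean plus 5 SD in both duplicates, and also a hit in the primary screen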;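 as to activation: plate controls were assay buffer for no effect and maximal serotonin response for full effect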); conditions: Fluo-4 calcium flux, at 10 µM; active compounds read high
[13] = serotonin-gated TRPC4 signal block – cell-based, second counter screen, HEK293 TRPC4/5HT1a, Fluo-4, counter-screen for TRPC4 inhibitor project, confirmation (AID 434978;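 active = primary screen active whose calcium signal fell more than 3 SD beyond the full-serotonin control mean in both duplicate plates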;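 also: serotonin given first at submaximal then at maximal dose after compound preincubation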); conditions: Fluo-4 calcium flux, at 10 µM, serotonin added to trigger calcium flux; active compounds read high
[14] = test system: TRPC4 (mouse), co-expressed with 5HT1a in HEK293; experiment: enhancement of serotonin-evoked TRPC4 response – cell-based, second counter screen, HEK293 TRPC4/5HT1a, Fluo-4, counter-screen for TRPC4 potentiator project, confirmation (AID 434979;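 active = signal rise over 3 SD above mean of control wells given weak agonist, in both repeats and first screen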); conditions: Fluo-4 calcium flux, at 10 µM, serotonin added at its EC20 dose; active compounds read high
[15] = nonspecific calcium rise without TRPC4 – cell-based, HEK293 mu-opioid receptor line, counter-screen for TRPC4 activator project, confirmation (AID 449723;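 active = hit in primary screen, with calcium signal over 5 SD above buffer well mean in both duplicates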;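 also: counter screen cells carry the mu-opioid receptor alone and lack TRPC4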); conditions: HEK293 mu-opioid cells, Fluo-4 calcium fluorescence, at 10 µM; active compounds read high
[16] = nonspecific potentiation of DAMGO calcium response – cell-based, HEK293 mu-opioid receptor line, counter-screen for TRPC4 allosteric potentiator project, confirmation (AID 449724;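 active = calcium signal rise more than 3 SD above the low-dose agonist control mean, in both duplicate plates and the primary screen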;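 also: HEK293 cells carrying mu-opioid receptor only with no TRPC4 channel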); conditions: HEK293 mu-opioid receptor cells, Fluo-4 calcium flux, at 10 µM, compound added before EC20 DAMGO stimulus; active compounds read high

Short transient receptor potential channel 4 (Mus musculus), sequence (Q9QUQ5 whole entry, looked up): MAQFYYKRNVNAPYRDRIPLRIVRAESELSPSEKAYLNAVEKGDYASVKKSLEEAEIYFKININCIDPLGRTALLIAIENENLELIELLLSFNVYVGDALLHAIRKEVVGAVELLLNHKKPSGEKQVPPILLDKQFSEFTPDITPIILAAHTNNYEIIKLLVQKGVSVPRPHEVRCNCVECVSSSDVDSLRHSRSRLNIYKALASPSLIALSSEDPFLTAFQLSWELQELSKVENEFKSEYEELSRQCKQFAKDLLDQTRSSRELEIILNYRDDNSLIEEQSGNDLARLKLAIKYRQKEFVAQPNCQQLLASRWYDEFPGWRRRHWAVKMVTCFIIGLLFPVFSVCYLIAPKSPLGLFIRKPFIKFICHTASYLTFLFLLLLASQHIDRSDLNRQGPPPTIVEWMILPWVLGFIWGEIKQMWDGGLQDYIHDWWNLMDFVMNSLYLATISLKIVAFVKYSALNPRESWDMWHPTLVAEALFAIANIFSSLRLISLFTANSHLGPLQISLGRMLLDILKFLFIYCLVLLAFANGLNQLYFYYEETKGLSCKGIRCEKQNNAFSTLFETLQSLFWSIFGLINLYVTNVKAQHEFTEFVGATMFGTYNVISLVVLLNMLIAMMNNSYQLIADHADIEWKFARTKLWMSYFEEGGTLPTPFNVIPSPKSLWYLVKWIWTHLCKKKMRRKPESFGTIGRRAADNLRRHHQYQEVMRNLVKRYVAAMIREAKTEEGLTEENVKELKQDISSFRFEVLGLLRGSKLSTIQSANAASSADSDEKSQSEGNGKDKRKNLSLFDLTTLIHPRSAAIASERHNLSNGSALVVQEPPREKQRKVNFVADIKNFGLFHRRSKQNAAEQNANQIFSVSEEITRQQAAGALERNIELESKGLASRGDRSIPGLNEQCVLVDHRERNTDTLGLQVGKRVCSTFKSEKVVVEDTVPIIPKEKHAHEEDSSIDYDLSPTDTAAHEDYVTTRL
Short transient receptor potential channel 6 (Mus musculus), sequence (Q61143 whole entry, looked up): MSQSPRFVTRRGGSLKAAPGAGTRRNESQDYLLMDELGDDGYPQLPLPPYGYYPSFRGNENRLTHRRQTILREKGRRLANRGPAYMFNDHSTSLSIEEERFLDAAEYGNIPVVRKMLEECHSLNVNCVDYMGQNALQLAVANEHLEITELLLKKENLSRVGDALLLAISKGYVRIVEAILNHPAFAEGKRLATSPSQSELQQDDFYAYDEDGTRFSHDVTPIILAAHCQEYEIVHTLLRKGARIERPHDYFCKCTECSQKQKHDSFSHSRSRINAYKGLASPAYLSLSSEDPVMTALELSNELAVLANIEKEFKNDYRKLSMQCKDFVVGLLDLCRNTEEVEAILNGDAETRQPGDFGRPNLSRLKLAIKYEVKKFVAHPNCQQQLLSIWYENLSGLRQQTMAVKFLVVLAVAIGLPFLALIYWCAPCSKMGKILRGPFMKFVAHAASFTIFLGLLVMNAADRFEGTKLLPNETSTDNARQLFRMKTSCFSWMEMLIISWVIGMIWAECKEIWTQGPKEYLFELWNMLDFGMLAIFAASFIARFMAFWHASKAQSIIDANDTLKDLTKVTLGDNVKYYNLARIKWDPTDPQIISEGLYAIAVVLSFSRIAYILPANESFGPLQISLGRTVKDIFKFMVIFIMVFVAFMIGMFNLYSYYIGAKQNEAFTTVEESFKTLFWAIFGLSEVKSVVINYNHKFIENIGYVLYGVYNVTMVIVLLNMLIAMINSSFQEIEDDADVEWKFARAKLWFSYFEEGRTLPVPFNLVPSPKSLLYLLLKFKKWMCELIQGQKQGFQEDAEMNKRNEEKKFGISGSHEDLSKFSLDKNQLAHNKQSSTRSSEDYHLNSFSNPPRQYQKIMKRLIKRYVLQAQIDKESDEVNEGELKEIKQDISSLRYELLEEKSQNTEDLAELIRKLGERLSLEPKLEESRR

CN(C)C(CNC(=S)Nc1ccc(F)cc1)c1cccnc1 (stereo not given)
inactive: outcome [3] | outcome [4] | outcome [5] | outcome [6] | outcome [7] | outcome [8] | outcome [9] | outcome [11] | outcome [12] | outcome [13] | outcome [14] | outcome [15] | outcome [16]
active: activation [1] 95% | activation [2] 82% | activation [10] 28.5%

Cc1ccccc1C(=O)NNC(=S)NC(=O)c1ccccc1
inactive: outcome [2] | outcome [3] | outcome [4] | outcome [5] | outcome [6] | outcome [7] | outcome [8] | outcome [9] | outcome [11] | outcome [13] | outcome [14] | outcome [16]
active: activation [1] 215% | activation [10] 43.5% | activation [12] 121% | activation [15] 72.9%

Cc1csc2c(N3CCN(C(=O)NC(C)(C)C)CC3)ncnc12
active: activation [1] 92% | activation [12] 36.7%
inactive: outcome [2] | outcome [3] | outcome [4] | outcome [5] | outcome [6] | outcome [7] | outcome [8] | outcome [9] | outcome [10] | outcome [11] | outcome [13] | outcome [14] | outcome [15] | outcome [16]

CCOC(=O)C1(CCc2ccccc2)CCN(Cc2ccc(OC)cc2)CC1
active: activation [1] 101% | activation [10] 77.5%
inactive: outcome [2] | outcome [3] | outcome [4] | outcome [5] | outcome [6] | outcome [7] | outcome [8] | outcome [9] | outcome [11] | outcome [12] | outcome [13] | outcome [14] | outcome [15] | outcome [16]

CCCc1c(O)nc(SCCN(CCC)CCC)[nH]c1=O
inactive: outcome [2] | outcome [3] | outcome [4] | outcome [5] | outcome [6] | outcome [7] | outcome [8] | outcome [9] | outcome [10] | outcome [11] | outcome [13] | outcome [15] | outcome [16]
active: activation [1] 96% | activation [12] 12.4% | potentiation [14] 23.3%

O=C(Cn1c(-c2ccccc2)c[n+]2ccsc12)c1ccc(Br)cc1
active: activation [2] 77%
inactive: outcome [1] | outcome [3] | outcome [4] | outcome [5] | outcome [6] | outcome [7] | outcome [8] | outcome [9] | outcome [10] | outcome [11] | outcome [12] | outcome [13] | outcome [14] | outcome [15] | outcome [16]

CC(=O)Nc1ccc(CN2CCCC(C(=O)c3cccc(C(F)(F)F)c3)C2)cc1 (stereo not given)
active: activation [1] 96% | activation [10] 29.5%
inactive: outcome [2] | outcome [3] | outcome [4] | outcome [5] | outcome [6] | outcome [7] | outcome [8] | outcome [9] | outcome [11] | outcome [12] | outcome [13] | outcome [14] | outcome [15] | outcome [16]

O=C(CNS(=O)(=O)c1ccc2ccccc2c1)NCCc1ccccn1
active: activation [1] 110%
inactive: outcome [2] | outcome [3] | outcome [4] | outcome [5] | outcome [6] | outcome [7] | outcome [8] | outcome [9] | outcome [10] | outcome [11] | outcome [12] | outcome [13] | outcome [14] | outcome [15] | outcome [16]

CCN1CCN(c2ccc(S(=O)(=O)N3CCOCC3)cc2NC(=O)C(C)Oc2cccc(Cl)c2)CC1 (stereo not given)
inactive: outcome [2] | outcome [3] | outcome [4] | outcome [5] | outcome [6] | outcome [7] | outcome [8] | outcome [9] | outcome [11] | outcome [13] | outcome [14] | outcome [15] | outcome [16]
active: activation [1] 83% | activation [10] 38% | activation [12] 11.3%

Cc1ccc(-n2cc(CNCC3CC(=O)N(C4CC4)C3)c(-c3cccc(C)c3)n2)cc1 (stereo not given)
active: activation [1] 165% | activation [10] 52.5%
inactive: outcome [2] | outcome [3] | outcome [4] | outcome [5] | outcome [6] | outcome [7] | outcome [8] | outcome [9] | outcome [11] | outcome [12] | outcome [13] | outcome [14] | outcome [15] | outcome [16]

Cc1cc(Cl)cc(C)c1OCCCCn1ccnc1
inactive: outcome [2] | outcome [3] | outcome [4] | outcome [5] | outcome [6] | outcome [7] | outcome [8] | outcome [9] | outcome [11] | outcome [13] | outcome [14] | outcome [15] | outcome [16]
active: activation [1] 98% | activation [10] 42.5% | activation [12] 36.8%

CCN(c1ccccc1)S(=O)(=O)c1ccc(C(=O)N(CCCN(C)C)c2nc3cc4c(cc3s2)OCO4)cc1
active: activation [1] 99%
inactive: outcome [2] | outcome [3] | outcome [4] | outcome [5] | outcome [6] | outcome [7] | outcome [8] | outcome [9] | outcome [10] | outcome [11] | outcome [12] | outcome [13] | outcome [14] | outcome [15] | outcome [16]

COc1ccc(C(CCNCc2ccc(N(C)C)cc2)c2ccccc2OC)cc1 (stereo not given)
inactive: outcome [2] | outcome [3] | outcome [4] | outcome [5] | outcome [6] | outcome [7] | outcome [8] | outcome [9] | outcome [10] | outcome [11] | outcome [13] | outcome [14] | outcome [15] | outcome [16]
active: activation [1] 133% | activation [12] 8.8%

CN(C)C(CNC(=O)C1CC(=O)N(Cc2ccccc2)C1)c1ccccc1 (stereo not given)
active: activation [1] 90%
inactive: outcome [2] | outcome [3] | outcome [4] | outcome [5] | outcome [6] | outcome [7] | outcome [8] | outcome [9] | outcome [10] | outcome [11] | outcome [12] | outcome [13] | outcome [14] | outcome [15] | outcome [16]

CCCN(CCC)CCCNC(=O)C1CCN(S(=O)(=O)c2cccc3nsnc23)CC1
active: activation [1] 145% | activation [2] 95% | activation [12] 54.7%
inactive: outcome [3] | outcome [4] | outcome [5] | outcome [6] | outcome [7] | outcome [8] | outcome [9] | outcome [10] | outcome [11] | outcome [13] | outcome [14] | outcome [15] | outcome [16]
